The record followed here is ChEMBL document CHEMBL3988442, “University of Dundee, Small-Polar-MMV Screening Library” (2021).

Hit rate of the full screen: of about 48,000 compounds, about 13,000 (27%) showed an effect of 50% or more. Some of the results follow.

The assay deals with Wolbachia pipientis. Briefly: Anti-Wolbachia Cell-Based Screen. Conditions: 5 µM. On the set-up: scale not given: in the data most compounds retested in dose-response had high values. The format is functional.
Regarding `Cc1ccc2oc([C@H]3CCN(Cc4ccccc4)C3)nc2c1`, the “Percent Effect” value was -4.088%.

Regarding `COCc1n[nH]c2c1CN(Cc1ccccn1)C2.O=C(O)C(F)(F)F`, the “Percent Effect” value is on record as -21.53%.

As to `CN(C)C1COC2(CCN(Cc3nccs3)CC2)C1.O=C(O)C(F)(F)F.O=C(O)C(F)(F)F` (stereo not given), the “Percent Effect” value stood at 52.92%.

Turning to `Cc1nc(CO[C@@H]2CN(Cc3cnn(C)c3)[C@@H]3COC[C@@H]32)cs1.O=C(O)C(F)(F)F`, the “Percent Effect” value is given as -7.827%.

On to `NC(=O)C1(CCCc2ccccn2)CCCN(c2ncccn2)C1` (stereo not given), for which the “Percent Effect” value is listed as 87.14%.

For the compound `Cc1cc(CNC(=O)N2CCCN(Cc3ccccc3)CC2)no1`, the “Percent Effect” value is 3.243%.

Turning to `Cc1ccc2c(c1)N(C(=O)C1CCCOC1)CCC2` (stereo not given), the “Percent Effect” value was 0.6184%.

Take `Cn1ncc(NC(=O)c2noc3c2CCCC3)c1C(=O)N1CCCCC1`: the “Percent Effect” value is 98.83%.

Regarding `CC(C)NC(=O)Nc1ccc(CS(C)(=O)=O)cc1`, the “Percent Effect” value turned out to be 125.1%.

As for `CCNC(=O)NC(=O)C(C)N1CCCc2cc(OC)ccc2C1` (stereo not given), the “Percent Effect” value is recorded as -0.429%.

Take `O=S(=O)(NCCNc1ccc(-n2cccc2)nn1)c1ccccc1`: the “Percent Effect” value is listed as -5.245%.

Take `Cc1cc(CN(C)C2CCCN(Cc3noc(C4CC4)n3)C2)no1` (stereo not given): the “Percent Effect” value is listed as 1.987%.

For the compound `O=S(=O)(c1ccccc1)N1CCOCC(Cc2cccnc2)C1` (stereo not given), the “Percent Effect” value was 91.68%.

With `COCC1COCCC12CCN(Cc1cccs1)CC2.O=C(O)C(F)(F)F` (stereo not given), the “Percent Effect” value is 99.73%.

On to `Clc1ccc2nncc(N3CCCCC3)c2c1`, for which the “Percent Effect” value was -7.543%.

With `CN(C)c1ncnc2c1CCN(C(=O)CN1CCCCC1)C2`, the “Percent Effect” value was -9.788%.

Regarding `Cc1cc(C(=O)N2CCN(CC(O)Cn3cccn3)CC2)c(C)o1` (stereo not given), the “Percent Effect” value was 3.42%.

Regarding `COc1cccc(C(O)CN2CCN(c3cccc(C)c3)CC2)c1` (stereo not given), the “Percent Effect” value was found to be 140.6%.

As for `CO[C@H]1CC[C@H]2[C@H]1OCCN2C(=O)c1ccc(C)nc1`, the “Percent Effect” value is 6.779%.

Regarding `Cc1cc(NCc2cn(C)nc2-c2cccnc2)n(C)n1`, the “Percent Effect” value was found to be 80.93%.

For `CN1CCN(Cc2cccnc2)C2(CCN(C3CCOCC3)C2)C1=O.O=C(O)C(F)(F)F.O=C(O)C(F)(F)F.O=C(O)C(F)(F)F` (stereo not given), the “Percent Effect” value was 4.033%.

Take `CN(C)CC1CN(c2ccc(C#N)cn2)CCO1` (stereo not given): the “Percent Effect” value was -4.596%.

Turning to `Cc1nc[nH]c1CN1CCCC(CNC(=O)c2ccc(N)nc2)C1` (stereo not given), the “Percent Effect” value amounted to -15.92%.

With `Cn1ccnc1CN1CCCC(CO)(CCc2ccccc2)C1` (stereo not given), the “Percent Effect” value is 4.446%.

Consider `CN(C)CCO[C@H]1C[C@@H](O)C12CCN(c1cnccn1)CC2`, for which the “Percent Effect” value came out at 0.5833%.

On to `CCc1ccc(CNc2cc(N3CCCC3CO)ncn2)s1` (stereo not given), for which the “Percent Effect” value is 110.8%.

`CCC(=O)N1CCc2nc(N3CCOCC3)nc(N(C)C)c2CC1`: the “Percent Effect” value stood at -3.249%.

Take `c1ccc2c(c1)OCCC2NCc1ccc(N2CCOCC2)cc1` (stereo not given): the “Percent Effect” value came to 6.608%.

As for `CC(=O)N1CC[C@H]2NC(=O)N(Cc3ccccc3)C(=O)[C@H]21`, the “Percent Effect” value is on record as 6.922%.

Consider `CCn1ccnc1CN1C[C@@H](NC(=O)C2CC2)[C@H](c2ccc(C)cc2)C1`, for which the “Percent Effect” value was -6.865%.

Consider `Cc1cc2c(=O)n3c(nc2s1)CCN(Cc1[nH]cnc1C)CC3.Cl`, for which the “Percent Effect” value stood at 117%.

As to `Cc1nc(C)n(Cc2cccc(NC3CCN(C)C3=O)c2)n1` (stereo not given), the “Percent Effect” value is -8.315%.

As for `COCC(=O)N1CCc2nc(C(=O)N(C)C)sc2CC1`, the “Percent Effect” value is -18.32%.

As to `COc1ccc2c(c1)CCN(Cc1cscn1)CC2`, the “Percent Effect” value worked out at -16.58%.

In the case of `Cc1nc(C)n(CC2CCCCN2CCS(C)(=O)=O)n1` (stereo not given), the “Percent Effect” value is listed as -3.909%.

On to `CC(C)NC(=O)c1n[nH]c(-n2cnnc2)n1`, for which the “Percent Effect” value was -2.794%.

Take `O=S1(=O)N=C(SCc2ccc(Cl)cc2)Nc2ccc(F)cc21`: the “Percent Effect” value is 26.5%.

`Cc1nc(C)n(C2CCCN(C(=O)Cc3cn4ccccc4n3)C2)n1` (stereo not given): the “Percent Effect” value is given as 141.6%.

With `Cc1nnc(N2CCOC(C)(C(=O)NC3CCCC3)C2)c2ccccc12` (stereo not given), the “Percent Effect” value is reported as 100.6%.

On to `CCCN1CCCN(C(=O)Nc2ccc3c(c2)OCO3)CC1`, for which the “Percent Effect” value turned out to be -18.65%.

In the case of `O=C(CNc1cccc(S(=O)(=O)C(F)F)c1)Nc1ccccc1`, the “Percent Effect” value is reported as 9.714%.

As to `CC(C)(C)c1noc(CN2CCCC(CNS(N)(=O)=O)C2)n1` (stereo not given), the “Percent Effect” value is on record as -0.7485%.

Take `Cc1ccc(N(Cc2ccco2)C(=O)CC2=NN(C)C(=O)C2)cc1`: the “Percent Effect” value is recorded as 134.3%.

As for `CC(C)c1cc2c(O)nc(CSCC(=O)NCc3ccccn3)nc2s1`, the “Percent Effect” value is given as -13.17%.

As to `CS(=O)(=O)CCC(=O)N(Cc1c(F)cccc1F)C1CCCC1`, the “Percent Effect” value is -8.645%.

With `Cc1cc(N(C)Cc2ncc[nH]2)nc(-c2cccnc2)n1`, the “Percent Effect” value came out at -8.057%.

Consider `O=C1CCC2(CCCN(C(=O)c3cnccn3)CC2)N1` (stereo not given), for which the “Percent Effect” value is given as -28.51%.

For the compound `CN(C)C(=O)CN1CCN(C(=O)C2CSc3ccccc3O2)CC1` (stereo not given), the “Percent Effect” value turned out to be -6.188%.

As to `Cn1nc(CNC(=O)C2CC2)cc1C1CC1`, the “Percent Effect” value was 4.922%.

With `CCc1nnc2n1CCN(C(=O)c1cn(-c3ccccc3)nn1)C2`, the “Percent Effect” value came to 104.4%.
